This is part of a sample that, as a whole, favours compounds with a hit. Of some 83,000 tested, about 20% had one in any assay.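 Cell lines were cultured in 96-well plates, exposed to a single compound concentration, and assessed for percent growth 48 hours later.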 Activity calls are given as the source filed them. How the source made its calls: active means growth percent below 10; inactive means the rest.
Columns and labels:
Test in all cases: NCI-60 one-dose screen, 48 h (100 = growth as untreated, 0 = no growth, -100 = all killed)
SR leukemia = conditions: 10 µM unless noted
RPMI-8226 leukemia = conditions: 10 µM unless noted
OVCAR-8 ovarian = conditions: 10 µM unless noted
OVCAR-5 ovarian = conditions: 10 µM unless noted
OVCAR-4 ovarian = conditions: 10 µM unless noted
SK-OV-3 ovarian = conditions: 10 µM unless noted
IGROV1 ovarian = conditions: 10 µM unless noted
OVCAR-3 ovarian = conditions: 10 µM unless noted
HS 578T breast = conditions: 10 µM

Measured: growth

[O-]/[N+](=C\c1ccccc1)CC1(O)CCCCC1
inactive: SR leukemia 99.5% | RPMI-8226 leukemia 97.2% | OVCAR-8 ovarian 99.5% | OVCAR-5 ovarian 95.8% | OVCAR-4 ovarian 95.9% | SK-OV-3 ovarian 113% | IGROV1 ovarian 125% | OVCAR-3 ovarian 111% | HS 578T breast 98.2%

COc1ccc(C2CC(c3cccc(Nc4ccnc5cc(Cl)ccc45)c3)=NN2c2ccccc2)cc1 (stereo not given)
inactive: SR leukemia 29.7% | RPMI-8226 leukemia 67.9% | OVCAR-8 ovarian 76.4% | OVCAR-5 ovarian 85.6% | OVCAR-4 ovarian 118% | SK-OV-3 ovarian 80.8% | IGROV1 ovarian 74.8% | OVCAR-3 ovarian 92.1% | HS 578T breast 78.3%

COc1cc(C2CC(c3ccc(Cl)cc3)=NN2C=O)ccc1OS(=O)(=O)c1ccc(C)cc1 (stereo not given)
inactive: SR leukemia 99.8% | RPMI-8226 leukemia 82.4% | OVCAR-8 ovarian 90.3% | OVCAR-5 ovarian 87.2% | OVCAR-4 ovarian 112% | SK-OV-3 ovarian 96.3% | IGROV1 ovarian 94.4% | OVCAR-3 ovarian 102% | HS 578T breast 86.8%

CC(C)CC(NC(=O)C(CCCN=C(N)N)NC(=O)OCc1ccccc1)C(=O)NC(CNC(=O)/C=C/c1ccccc1)C(C)C (stereo not given)
inactive: SR leukemia 98.3% | RPMI-8226 leukemia 96% | OVCAR-8 ovarian 106% | OVCAR-5 ovarian 89.3% | OVCAR-4 ovarian 95.8% | SK-OV-3 ovarian 117% | IGROV1 ovarian 88.3% | OVCAR-3 ovarian 105%

COc1cc(C2CC(c3cccc(Nc4ccnc5cc(Cl)ccc45)c3)=NN2c2ccc(Cl)cc2)cc(OC)c1OC (stereo not given)
inactive: SR leukemia 55.9% | RPMI-8226 leukemia 47.8% | OVCAR-8 ovarian 55.2% | OVCAR-5 ovarian 80.2% | OVCAR-4 ovarian 115% | SK-OV-3 ovarian 92.2% | IGROV1 ovarian 39.7% | OVCAR-3 ovarian 83.3% | HS 578T breast 64.8%

COc1cccc(NC(=O)c2c(-c3ccccc3)c(-c3ccccc3)n[nH]c2=O)c1
inactive: SR leukemia 88.3% | RPMI-8226 leukemia 86.1% | OVCAR-8 ovarian 103% | OVCAR-5 ovarian 97.8% | OVCAR-4 ovarian 86% | SK-OV-3 ovarian 99.5% | IGROV1 ovarian 105% | OVCAR-3 ovarian 107%

CCn1c(CN2CCN(Cc3ccccc3)CC2)nc2cc(NC(=O)c3cccs3)ccc21
active: SR leukemia -9.71% | RPMI-8226 leukemia -27.6% | OVCAR-8 ovarian -61.8% | OVCAR-5 ovarian 4.74% | OVCAR-4 ovarian -51.2% | SK-OV-3 ovarian -95.1% | IGROV1 ovarian -83% | OVCAR-3 ovarian -94.5% | HS 578T breast -25.3%

NC(=S)N/N=C(/c1cccs1)C1CC1
inactive: SR leukemia 120% | RPMI-8226 leukemia 63.2% | OVCAR-8 ovarian 67.7% | OVCAR-5 ovarian 90.9% | OVCAR-4 ovarian 82.8% | SK-OV-3 ovarian 103% | IGROV1 ovarian 53.5% | OVCAR-3 ovarian 51.5%

CC(C)N1CCN(c2ccncc2S(=O)(=O)N2CCN(C)CC2)CC1
inactive: SR leukemia 93.5% | RPMI-8226 leukemia 102% | OVCAR-8 ovarian 103% | OVCAR-5 ovarian 96.9% | OVCAR-4 ovarian 96.1% | SK-OV-3 ovarian 103% | IGROV1 ovarian 119% | OVCAR-3 ovarian 110% | HS 578T breast 105%

CSC1=NC(=Nc2c(C)cccc2C)C2(CCC(C(C)(C)C)CC2)N1c1ccc(Cl)cc1 (stereo not given)
inactive: SR leukemia 26% | RPMI-8226 leukemia 51.5% | OVCAR-8 ovarian 31.6% | OVCAR-5 ovarian 72.1% | OVCAR-4 ovarian 60% | SK-OV-3 ovarian 57.6% | IGROV1 ovarian 55.4% | OVCAR-3 ovarian 55.3% | HS 578T breast 65.9%

Oc1ccc(Cl)cc1-c1cc(-c2ccccc2Cl)[nH]n1
inactive: SR leukemia 41.9% | RPMI-8226 leukemia 42.3% | OVCAR-8 ovarian 71.1% | OVCAR-5 ovarian 87.9% | OVCAR-4 ovarian 13.3% | SK-OV-3 ovarian 76.9% | IGROV1 ovarian 34.2% | OVCAR-3 ovarian 21.2%

Cc1nc2ccc(Nc3nc(Cl)nc(N4CCOCC4)n3)cc2n1Cc1ccccc1
active: IGROV1 ovarian -1.16%
inactive: SR leukemia 18.5% | RPMI-8226 leukemia 74.4% | OVCAR-8 ovarian 44% | OVCAR-5 ovarian 104% | OVCAR-4 ovarian 126% | SK-OV-3 ovarian 93.7% | OVCAR-3 ovarian 98.4% | HS 578T breast 81.4%

COc1ccc(C2CC(c3cccc(Nc4ccnc5cc(Cl)ccc45)c3)=NN2c2ccc(Cl)cc2)cc1 (stereo not given)
inactive: SR leukemia 69.7% | RPMI-8226 leukemia 42.6% | OVCAR-8 ovarian 56.6% | OVCAR-5 ovarian 84.4% | OVCAR-4 ovarian 95.9% | SK-OV-3 ovarian 94.7% | IGROV1 ovarian 99.1% | OVCAR-3 ovarian 74.2% | HS 578T breast 90.5%

COc1ccc(NC(=O)C2c3ccccc3C(=O)N(CC(C)C)C2c2cccs2)cc1 (stereo not given)
inactive: SR leukemia 96.5% | RPMI-8226 leukemia 86.3% | OVCAR-8 ovarian 89.1% | OVCAR-5 ovarian 97% | OVCAR-4 ovarian 93.6% | SK-OV-3 ovarian 96.5% | IGROV1 ovarian 117% | OVCAR-3 ovarian 102% | HS 578T breast 92.2%

Cc1nc2ccc(Nc3nc(NCCN4CCOCC4)nc(Nc4ccc(F)cc4)n3)cc2n1Cc1ccccc1
inactive: OVCAR-8 ovarian 50.2% | OVCAR-5 ovarian 84.1% | OVCAR-4 ovarian 98.1% | SK-OV-3 ovarian 79% | IGROV1 ovarian 69% | OVCAR-3 ovarian 73.7% | HS 578T breast 40.6%
active: SR leukemia 0.147% | RPMI-8226 leukemia 3.11%

COc1ccc(C(=O)/C=C/c2cn(-c3ccccc3)nc2-c2cccc(Nc3ccnc4cc(Cl)ccc34)c2)cc1
inactive: RPMI-8226 leukemia 66.7% | OVCAR-8 ovarian 91.1% | OVCAR-5 ovarian 111% | OVCAR-4 ovarian 115% | SK-OV-3 ovarian 118% | IGROV1 ovarian 105% | OVCAR-3 ovarian 110% | HS 578T breast 88.8%
active: SR leukemia 8.4%
